Source: PubChem BioAssay (NCATS)
Values joined by “and” are separate entries in the source; they are usually repeats but may differ in a detail not shown here. Equal entries are not always repeated. Records with an inconclusive call do not appear. More than one record can exist for a structure, and the calls need not agree. Active and inactive are the calls of the source. Calls come from the whole dose curve; as a rule, active = well fitted inhibition curve with a large enough effect; inconclusive = small, poorly fitted or top-dose-only effect; inactive = flat fitted curve, though single readings scatter.

Legend:
CRL-7250 [1] = experiment: Cytotoxic Profiling of Annotated Libraries Using Quantitative High-Throughput Screening (AID 1296008); conditions: Five cell lines viability, CellTiter-Glo ATP luminescence, 48-72 h; max response: active compounds read low; note: potency is the fitted concentration of half-maximal effect; for max response: % is set by controls: 0 for no effect and ±100 for the full control effect
Summary of the method: (§1)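 Cytotoxicity was measured as CellTiter-Glo ATP luminescence, read after 10 min at room temperature. Compound treatment of the cells lasted 48 or 72 hr at 37 degrees Celsius in a qHTS format.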

HEK293 = experiment: as above; conditions: Five cell lines viability, CellTiter-Glo ATP luminescence, 48-72 h; max response: active compounds read low
Summary of the method: as §1

HaCat [2] = experiment: as above; conditions: Five cell lines viability, CellTiter-Glo ATP luminescence, 48-72 h; max response: active compounds read low
Summary of the method: as §1

KB-3-1 = experiment: as above; conditions: Five cell lines viability, CellTiter-Glo ATP luminescence, 48-72 h; max response: active compounds read low
Summary of the method: as §1

NIH3T3 = experiment: as above; conditions: Five cell lines viability, CellTiter-Glo ATP luminescence, 48-72 h; max response: active compounds read low
Summary of the method: as §1

CRL-7250 [3] = experiment: qHTS assay to identify novel small-molecules to repurpose for Merkel cell carcinoma treatment (AID 1296009); conditions: MCC and control cell lines, CellTiter-Glo viability, 72 h; at 44.8 µM (top of the series) unless noted
Summary of the method: (§2)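 Cell viability, measured as CellTiter-Glo luminescence, was normalized between DMSO and no-cell wells. The cells had been exposed to 8- or 11-point compound dilutions for 72 hr at 37 degree celsius.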

HACAT [4] = experiment: as above; conditions: MCC and control cell lines, CellTiter-Glo viability, 72 h; at 44.8 µM (top of the series) unless noted
Summary of the method: as §2
Note: nearly all actives have a fitted effect of over 60% in size.

CCN1C[C@]2(COC(=O)c3ccccc3N3C(=O)C[C@H](C)C3=O)CC[C@H](OC)[C@@]34[C@@H]5C[C@H]6[C@H](OC)[C@@H]5[C@](O)(C[C@@H]6OC)[C@](O)([C@@H](OC)[C@H]23)[C@@H]14
inactive: max response (CRL-7250 [1]) -0.686% | max response (HEK293) 2.21% | max response (HaCat [2]) -1.58% | outcome (KB-3-1) | outcome (NIH3T3)

CC12CCC3C(CCC4(O)CC(O)CCC34C=O)C1(O)CCC2C1=CC(=O)OC1 (stereo not drawn)
inactive: outcome (NIH3T3)
active: Potency (CRL-7250 [1]) 326 nM | Potency (HEK293) 1.03 µM | Potency (HaCat [2]) 1640 nM | Potency (KB-3-1) 1160 nM

COC(=O)N1CCN(C(=O)Cc2ccc(Cl)c(Cl)c2)[C@@H](CN2CCCC2)C1
inactive: max response (CRL-7250 [1]) -2.38% | max response (HEK293) -9.31% | max response (HaCat [2]) -8.83% | max response (KB-3-1) -3.66% | outcome (NIH3T3)

COc1cc2c(cc1OC)[C@@]13CCN4CC5=CCO[C@H]6CC(=O)N2[C@H]1[C@H]6[C@H]5C[C@H]43
inactive: max response (CRL-7250 [1]) -0.912% | max response (HEK293) -25.1% | max response (HaCat [2]) -7.03% | max response (KB-3-1) 8.18% and 2.14% | max response (NIH3T3) 1.02%

CC[C@H]1CN2CC[C@H]1C[C@H]2[C@H](O)c1ccnc2ccc(OC)cc12
inactive: outcome (CRL-7250 [1]) | max response (HEK293) -14.1% | outcome (HaCat [2]) | max response (KB-3-1) 0.288% | outcome (NIH3T3) | outcome (CRL-7250 [3]) | outcome (HACAT [4])

CN1CCCC1CCOC(c1cc2nccc(C(=O)O)c2[nH]1)c1ccccc1Cl (stereo not drawn)
inactive: outcome (CRL-7250 [1]) | max response (HEK293) 1.78% | max response (HaCat [2]) -3.9% | max response (KB-3-1) 7.27% | outcome (NIH3T3) | outcome (CRL-7250 [3])

CCOc1ccccc1-n1c(C(C)N2CCN(C(=O)COc3ccc(Cl)cc3)CC2)nc2ccccc2c1=O (stereo not drawn)
inactive: max response (HaCat [2]) -19.2%
active: Potency (CRL-7250 [1]) 5.17 µM and 3.71 µM | Potency (HEK293) 4.11 µM and 2.95 µM | Potency (HaCat [2]) 18600 nM | Potency (NIH3T3) 1.03 µM and 933 nM
